Laboratory results from PubChem BioAssay (NCI).
The panel holds about 79,000 compounds, 15% with a hit somewhere; the sample as a whole holds those more often. A number with no mark means an inactive call. Activity calls are given as the source filed them. No stated cut-off is given here; in the data, active means growth inhibition above about 70%; inactive means the rest.

Columns and labels:
[1] = NCI Yeast Anticancer Drug Screen. Data for the rad50 strain (AID 155);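 further: 0% = growth of vehicle-only cultures of the same strain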; settings: S. cerevisiae rad50 strain growth inhibition, stronger effect = higher value
Method in brief: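 DNA repair mutant yeast, compound exposure, growth read-out; inhibition is taken relative to vehicle.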

[2] = NCI Yeast Anticancer Drug Screen. Data for the mec2-1 strain (AID 157); settings: S. cerevisiae mec2-1 strain, stronger effect = higher value
Method in brief: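 Using mec2-1 yeast: add compound, measure growth, express inhibition versus vehicle-treated cultures.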

[3] = NCI Yeast Anticancer Drug Screen. Data for the sgs1 mgt1 strain (AID 161);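 further: 0% = growth of cultures given vehicle only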; settings: S. cerevisiae sgs1 mgt1 strain, stronger effect = higher value
Method in brief: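 This yeast growth screen uses a strain with defined DNA-repair lesions; compound-treated growth is compared with vehicle-treated growth.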

[4] = NCI Yeast Anticancer Drug Screen. Data for the cln2 rad14 strain (AID 165);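 further: 0% = growth equal to vehicle treated cultures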; settings: S. cerevisiae cln2 rad14 strain, stronger effect = higher value
Method in brief: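 Yeast strain cln2 rad14, bearing defects in cell cycle control and DNA repair, serves as the test system; values reflect growth inhibition compared with vehicle.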

[5] = NCI Yeast Anticancer Drug Screen. Data for the bub3 strain (AID 167); settings: S. cerevisiae bub3 mutant strain, stronger effect = higher value
Method in brief: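 In this screen, a yeast mutant lacking normal mitotic checkpoint function is challenged with compound. Relative growth versus vehicle gives the inhibition value.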

[6] = NCI Yeast Anticancer Drug Screen. Data for the mlh1 rad18 strain (AID 175); settings: S. cerevisiae mlh1 rad18 strain growth inhibition, stronger effect = higher value
Method in brief: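 Steps: expose repair-defective yeast to compound; measure growth; express inhibition against vehicle-treated controls.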

[7] = at 5.0 µM (retest, dose inferred, filed as 0.5)
[8] = at 50.0 µM (retest, dose inferred, filed as 5.0)

SMILES | growth inhibition [1, 7] [%] | growth inhibition [1, 8] | growth inhibition ([1]; at 50.0 µM) | growth inhibition [2, 7] | growth inhibition [2, 8] | growth inhibition ([2]; at 50.0 µM) | growth inhibition [3, 7] | growth inhibition [3, 8] | growth inhibition ([3]; at 50.0 µM) | growth inhibition [4, 7] | growth inhibition [4, 8] | growth inhibition ([4]; at 50.0 µM) | growth inhibition [5, 7] | growth inhibition [5, 8] | growth inhibition ([5]; at 50.0 µM) | growth inhibition [6, 7] | growth inhibition [6, 8] | growth inhibition ([6]; at 50.0 µM)
CC(C)(C)[Si](C)(C)O/N=C\c1cccc(O[Si](C)(C)C(C)(C)C)c1 | -3 | 97% (active) | 48% | -6% | 95% (active) | 12.3% | 0% | 99% (active) | 78.5% (active) | -13% | 97% (active) | 54.8% | 3% | 94% (active) | 36% | -3% | 98% (active) | 76.8% (active)
COc1ccc(C(c2ccccc2C(=O)O)c2ccc(OC)c3ccccc23)c2ccccc12 | 47 | 94% (active) | 59.6% | 70% (active) | 96% (active) | 88.8% (active) | 97% (active) | 96% (active) | 87.8% (active) | 96% (active) | 95% (active) | 89% (active) | 94% (active) | 95% (active) | 89.8% (active) | 97% (active) | 96% (active) | 88.7% (active)
Cc1nc(Cl)c(C#N)c(C)c1[N+](=O)[O-] | -103 | 91% (active) | 79.9% (active) | -31% | 81% (active) | 81.9% (active) | -46% | 84% (active) | 70.3% (active) | -37% | 75% (active) | 87% (active) | -63% | 83% (active) | 75.3% (active) | -115% | 91% (active) | 84.8% (active)
Cc1c(O)ccc2c1OCC(c1ccc(Cl)cc1)C2 (configuration not stated) | -19 | 72% (active) | 87.9% (active) | 0% | 13% | 70.2% (active) | -7% | 21% | 72.8% (active) | 10% | 39% | 78.5% (active) | 32% | 85% (active) | 92.9% (active) | -10% | 43% | 94.2% (active)
C/C(=N/NC(=O)Nc1ccc(N=Nc2ccccc2)cc1)c1cccnc1 | -10 | -6% | 12.7% | -3% | -11% | -9.55% | 2% | 21% | 19.6% | 36% | -51% | -1.5% | 7% | 4% | 10.8% | 5% | 25% | 14.3%
COc1cccc2c1C(=O)c1c(O)c3c(c(O)c1C2=O)C[C@@](O)(/C(C)=N/NC(N)=S)C[C@@H]3OC1CC(N)C(O)C(C)O1 (some centres not stated) | 27 | 91% (active) | 95.5% (active) | 8% | 58% | 94.7% (active) | 3% | 56% | 96.3% (active) | 4% | 38% | 82.8% (active) | 4% | 60% | 95.3% (active) | 8% | 75% (active) | 95.7% (active)
CN(c1ccc(C(N)=O)cc1)c1c(O)c2ccccc2[nH]c1=O | 1 | 58% | -27.9% | -1% | 48% | 6.8% | 1% | 51% | 14.6% | 4% | 42% | 24.9% | -4% | 46% | 23.5% | 0% | 63% | 15.5%
CCOC(=O)N1C=C(C(=O)OC)C(c2ccccc2)C(C(=O)OC)=C1 | 4 | 6% | -15.2% | 0% | 20% | -9.35% | 5% | 14% | -6.3% | -5% | 4% | 32.6% | 8% | 35% | -4.25% | 2% | 20% | 1.25%
COc1ccc(C2=C(Cl)C(=O)N(c3ccccc3C)C(=O)C2(Cl)Cl)cc1 | 66 | 95% (active) | 94.3% (active) | 17% | 97% (active) | 97.8% (active) | 83% (active) | 97% (active) | 97.9% (active) | 24% | 94% (active) | 85.4% (active) | 44% | 95% (active) | 94.1% (active) | 70% (active) | 93% (active) | 97.7% (active)
CC12CCC(O)CC1=CCC1C2CCC2(C)c3nc(C#N)c(=N)n(O)c3CC12 (configuration not stated) | 12 | 96% (active) | 98.5% (active) | 0% | 71% (active) | 98.7% (active) | 6% | 93% (active) | 99.2% (active) | 4% | 89% (active) | 98.5% (active) | 1% | 81% (active) | 98% (active) | 44% | 85% (active) | 99.2% (active)
CC(=O)c1c(O)c2cccc3c2n(c1=O)CCC3 | 26 | 99% (active) | 97.2% (active) | -13% | 99% (active) | 91.6% (active) | 4% | 98% (active) | 94.9% (active) | 3% | 98% (active) | 71.3% (active) | -2% | 99% (active) | 84.4% (active) | 11% | 98% (active) | 95.3% (active)
ClC1(c2ccccc2)c2ccccc2-c2ccccc21 | -26 | 98% (active) | 92.2% (active) | 4% | 99% (active) | 95.6% (active) | -6% | 98% (active) | 83.9% (active) | -1% | 92% (active) | 8.7% | 4% | 98% (active) | 95.8% (active) | 0% | 94% (active) | 97.1% (active)
CC(C)c1ccc2c(c1)CC[C@H]1[C@](C)(CN)CCC[C@]21C | 3 | 98% (active) | 98.8% (active) | 2% | 98% (active) | 89.2% (active) | 11% | 99% (active) | 99.7% (active) | 3% | 97% (active) | 91.8% (active) | 7% | 99% (active) | 90% (active) | -9% | 98% (active) | 98.4% (active)
O=S(=O)(c1ccc2c(c1)CCCN2)N1CCC[C@H]2CCCC[C@@H]21 | 7 | 94% (active) | 95.3% (active) | -2% | 96% (active) | 96.8% (active) | 0% | 95% (active) | 97.1% (active) | 32% | 94% (active) | 95.5% (active) | 14% | 96% (active) | 98.2% (active) | 11% | 93% (active) | 95% (active)
CCCCC(CC)(COC(C)=O)COC(C)=O | -3 | 0% | 7% | 1% | 2% | 12.7% | 3% | -1% | 2.6% | 2% | 5% | 42.5% | 4% | 4% | -2% | 1% | -1% | -16.7%
OC1(c2ccc(Br)cc2)C2CCCCC2C2CCCCC21 (configuration not stated) | 36 | 92% (active) | 98% (active) | 7% | 95% (active) | 98.5% (active) | 18% | 95% (active) | 98.3% (active) | -4% | 92% (active) | 97.7% (active) | 7% | 93% (active) | 98.4% (active) | 10% | 95% (active) | 98.2% (active)
N/C(CC(=O)NOC(=O)c1ccccc1)=N/OC(=O)c1ccccc1 | 55 | 99% (active) | 99% (active) | 19% | 99% (active) | 99.5% (active) | 54% | 62% | 99.5% (active) | 6% | 100% (active) | 99% (active) | -6% | 99% (active) | 99.2% (active) | 27% | 99% (active) | 99.2% (active)
O=C1OC(=O)c2ccc(S)c3cccc1c23 | -35 | 95% (active) | 81.8% (active) | -25% | 85% (active) | 61.2% | -53% | 86% (active) | 38.6% | -42% | 68% | 36.7% | -32% | 90% (active) | 88.8% (active) | -80% | 95% (active) | 76% (active)
O=C(N/C(=C/c1ccc(Cl)cc1Cl)c1nc2ccccc2s1)c1ccccc1 | 27 | 98% (active) | 98.6% (active) | 13% | 98% (active) | 97.7% (active) | 56% | 99% (active) | 98.9% (active) | 14% | 98% (active) | 98.1% (active) | 31% | 98% (active) | 98% (active) | 26% | 98% (active) | 98.2% (active)
